Screening results from PubChem BioAssay.
Most compounds without a hit are left out; they make up all but 18% or so of the library.
RORg inh – qHTS for inhibitors of ROR gamma transcriptional activity. AID 2551, 2010. Potency, µM (series often up to 53.6 µM), without a hit: top-dose activity change, negative = inhibition, most hits filed as inhibitors. 310,000 tested, 5.4% active. Drosophila S2 Gal4-RORgamma UAS-luciferase reporter, 20 h. Nuclear receptor ROR-gamma (Mus musculus), P51450; also: potency is read from the fitted curve at half-maximal effect; nearly all actives have a fitted effect of over 60% in size
Target sequence (P51450 whole entry, looked up, the tested form may be a part): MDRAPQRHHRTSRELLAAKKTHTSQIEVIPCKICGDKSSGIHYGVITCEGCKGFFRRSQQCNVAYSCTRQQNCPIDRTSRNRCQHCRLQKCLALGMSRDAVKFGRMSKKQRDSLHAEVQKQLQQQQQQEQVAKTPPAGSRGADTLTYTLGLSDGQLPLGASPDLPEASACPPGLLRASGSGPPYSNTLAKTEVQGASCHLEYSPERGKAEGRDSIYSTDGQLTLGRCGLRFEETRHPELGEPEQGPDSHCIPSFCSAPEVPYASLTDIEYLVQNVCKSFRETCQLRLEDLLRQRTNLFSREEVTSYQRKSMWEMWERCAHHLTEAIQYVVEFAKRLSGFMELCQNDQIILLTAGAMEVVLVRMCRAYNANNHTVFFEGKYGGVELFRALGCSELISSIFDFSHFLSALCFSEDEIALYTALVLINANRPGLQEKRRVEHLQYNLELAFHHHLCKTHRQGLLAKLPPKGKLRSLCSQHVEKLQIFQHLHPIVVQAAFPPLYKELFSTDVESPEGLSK
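ROR gamma transcriptional activity was tracked as Gal4-UAS luciferase output in stably transfected Drosophila Schneider cells, with compound added 1 hr before 700 uM copper sulfate induction and a 20 hr ambient-temperature incubation.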
DT40 TDP1 CPT – qHTS for Inhibitors of human tyrosyl-DNA phosphodiesterase 1 (TDP1): qHTS in cells in presence of CPT | Potency, µM (titrated, usually from 46.2 µM), without a hit: top-dose activity change, negative = growth inhibition, most hits filed as inhibitors | chicken DT40 Tdp1-/-;hTDP1 cells + 20 nM CPT, ATP luminescence, 48 h | AID 686979, 2013 | 420,000 tested, 12% active; also: potency is read from the fitted curve at half-maximal effect; nearly all actives have a fitted effect of over 55% in size
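Chicken DT40 Tdp1-/- cells stably complemented with human TDP1 were seeded at 400 cells/well in medium containing 20 nM camptothecin, exposed to pin-transferred compounds, and grown at 37 °C for at least 48 hr. Viability was read as ATP luminescence.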
TDP1 cell noCPT – qHTS for Inhibitors of human tyrosyl-DNA phosphodiesterase 1 (TDP1): qHTS in cells in absence of CPT. 420,000 tested, 15% active. AID 686978, 2013. DT40 Tdp1-/- hTDP1 cells, no CPT, ATP luminescence, 48 h. Potency, µM (highest dose often 46.2 µM), for the others: at the highest dose activity change, negative = growth inhibition, hits mostly inhibitors; also: potency is read from the fitted curve at half-maximal effect; nearly all actives have a fitted effect of over 55% in size
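Stably hTDP1-transfected Tdp1-null chicken DT40 cells were treated with library compounds minus camptothecin and grown for at least 48 hr at 37 °C, after which cellular ATP was quantified by luminescence.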
VP16 counter – VP16 counterscreen qHTS for inhibitors of ROR gamma transcriptional activity. Drosophila S2 Gal4-VP16 UAS-luciferase, luminescence, 20 h. Potency, µM (titrated, usually from 53.6 µM), without a hit: top-dose activity, negative = inhibition, hits mostly inhibitors. 310,000 tested, 3.5% active. AID 2546, 2010;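 also: Gal4-VP16 expression switched on by copper sulfate through the metallothionein promoter; potency is read from the fitted curve at half-maximal effect; nearly all actives have a fitted effect of over 50% in size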
IL1B secr inh – qHTS for Inhibitors of Inflammasome Signaling: IL-1-beta AlphaLISA Primary Screen | 360,000 tested, 4.7% active | THP-1 LPS/ATP IL-1B secretion, AlphaLISA, 16 h; active compounds read low | activity change, % at 57.5 µM | AID 743279, 2014; in the data active = activity change below about -50%; inconclusive = mostly about -30% to -49%
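THP-1 cells pretreated 1 hr with compounds (up to 57.5 uM final), then stimulated with LPS (250 ng/mL final) plus ATP (1.25 mM final); secreted IL-1B measured by AlphaLISA after 16 hr, decreased signal indicating inhibition.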
LDHA block – qHTS assay for inhibitors of human lactate dehydrogenase. purified LDHA, NADH/diaphorase-resazurin fluorescence; active compounds read low. activity change, % (values are at about 110 or 230 µM). 480,000 tested, 0.15% active; in the data active = activity change below about -30%; inconclusive = mostly about -25% to -30%;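 also: plate controls were DMSO wells for no effect and wells without enzyme for full effect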
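LDH5 2 nM; NADH 0.06 mM, pyruvate 0.2 mM; 200 mM Tris pH 7.4, EDTA, Tween-20; 5 min RT. Detection: diaphorase 0.133 mg/mL + resazurin 37 µM, fluorescence ex540/em590 at 0 and 20 min; normalized to enzyme-free and DMSO wells.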
The depositor's hits bear a star; ? = inconclusive; . = not tested or not shown; [ ] = dose if it differs, or a comment. Unless noted, calls follow the shape of the dose curve; as a rule, active = well fitted curve in the direction sought with a large enough effect; inconclusive = small, poorly fitted or top-dose-only effect, or another doubt; inactive = no such curve, though single readings can be large; an effect the other way counts as inactive or inconclusive. Unless noted, % is scaled to controls: 0 for no effect and ±100 for the full control effect.

SMILES | RORg inh | DT40 TDP1 CPT | TDP1 cell noCPT | VP16 counter | IL1B secr inh | LDHA block
COc1cc2cc(C)c3nnc(SCC(=O)Nc4cc(C)on4)n3c2cc1OC | 35.1% | -3.2% | ? | -9.4%[10 µM] | 4.1 | -3.7
CC(=O)c1ccc2c(c1)Cc1cc(C(C)=O)ccc1-2 | ? | -13.4% | -19.7% | -16.2% | -28.4 | -3.0
CCCCCc1cc(=O)oc2c(C(CCN3CCCC3)c3ccc(N(C)C)cc3)c(OC)cc(OC)c12 (stereo not drawn) | ? | 14.6µM* | 8.2µM* | -16.9% | -76.3* | 2.5
FC(F)Oc1ccc(-c2c[n+]3c(n2-c2ccccc2)CCCCC3)cc1 | 9.2% | 2.06µM* | 1.46µM* | -0.6% | ? | -7.0
CC1CCCN(S(=O)(=O)N(C)Cc2ccc3c(c2)OCCO3)C1 (stereo not drawn) | . | . | . | . | . | 14.6
O=C(C[n+]1ccc(C(=O)c2ccccc2)cc1)Nc1ccc(C(F)(F)F)cc1 | 26.7% | 23.1µM* | 16.4µM* | -1.4% | -60.0* | 15.8
CCCn1c(N)c(C(=O)CSc2nc3ccccc3s2)c(=O)[nH]c1=O | ? | 20.6µM* | 16.4µM* | -4.0% | 48.0 | -7.6
Cc1ccccc1Nc1nc(N)nc(COc2ccccc2C(=O)NCc2ccccc2)n1 | . | . | . | . | . | 1.7
CC(C)(C)c1cc(C(=S)N2CCCC2)cc(C(C)(C)C)c1O | 6.31µM* | ? | ? | 5.01µM* | -15.1 | -7.8
COc1ccc(C(=O)Nc2nc(CC(=O)NCc3ccc(F)cc3)cs2)cc1 | . | ? | ? | . | 2.0 | -4.6
CC(=O)Nc1ccc(C=CC=Cc2cccc([N+](=O)[O-])c2)cc1 | . | 29.1µM* | ? | . | -96.6* | 1.8
CCC(C(=O)Nc1ccccc1OC)n1c(C(=O)OC)cc2ccsc21 (stereo not drawn) | -32.7% | 20.6µM* | ? | -3.5% | -57.0* | 3.0
Oc1ccccc1C=Nc1ccc(Cl)c(C(F)(F)F)c1 | . | . | . | . | . | 3.2
O=C(COc1ccc2oc3c(c2c1)CCCC3)Nc1ccc(Cl)cc1 | . | ? | ? | . | . | -13.9
Cc1cccc(C(=O)n2c(=S)nc3ccccn32)c1 | 2.51µM* | ? | ? | 3.16µM* | -8.3 | -1.2
O=C(NCc1ccc(C(F)(F)F)cc1)c1cccc2c(-c3ccc(F)c(F)c3)coc12 | . | ? | ? | . | -1.7 | -2.0
CCCOC(=O)/C(=C\C=C\c1ccco1)NC(=O)c1ccccc1 | 7.8% | 13µM* | 20.6µM* | -0.5% | -14.5 | 3.0
CC(CCO)Nc1nc2c(c(=O)n(C)c(=O)n2C)n1Cc1ccc(Cl)c(Cl)c1 (stereo not drawn) | . | . | . | . | . | -4.4
CC(=O)c1cc(-c2ccccc2)n(CC(=O)NC(C)(C)C)c1C | -0.2% | -2.4% | -4.3% | 1.8% | -3.9 | -1.8
Cc1cc2ccccc2n1CCNC(=O)c1ccccc1F | . | ? | 16.4µM* | . | . | -12.8
CCC1=C(OC(=O)N(CC)CC)N2C(=O)OC(=NCC3CC3)[C@]2(Cc2ccccc2)[C@H]2C1=CC[C@H]1C(=O)N(CC)C(=O)[C@H]12 | 36.9% | 16.4µM* | 20.6µM* | 2.5% | ? | 0.1
Cc1oc2c(C)c3oc(=O)c(CC(=O)N4CCCCC4)c(C)c3cc2c1C | . | 20.6µM* | 20.6µM* | . | . | -13.1
CNC(=S)N=Nc1c(O)[nH]c2ccccc12 | 3.16µM* | -6.8% | -6.4% | ? | 9.8 | -0.2
COc1cc2[nH]c(=O)n(CCCCCC(=O)NCCc3ccccc3)c(=O)c2cc1OC | . | -16.4% | -13.9% | . | . | 0.3
COc1ccc(S(=O)(=O)n2nc(-c3cc(OC)c(OC)c(OC)c3)cc2N)cc1OC | ? | -1.0% | ? | 6.5% | 9.7 | -1.5
SMILES | RORg inh | DT40 TDP1 CPT | TDP1 cell noCPT | VP16 counter | IL1B secr inh | LDHA block
Cc1cc(C)c(S(=O)(=O)/N=C2\C=C(NS(=O)(=O)c3ccccc3)C(=O)c3ccccc32)c(C)c1 | -9.3% | ? | -18.1% | 6.8% | 29.7 | 8.1
CC1CCCC(C)N1NC(=S)Nc1ccc(OC(F)F)cc1 (stereo not drawn) | 3.16µM* | 20.6µM* | ? | 6.31µM* | 6.4 | -2.5
Cc1nc2c(-c3ccccc3)c(C)nn2c(C)c1CCC(=O)Nc1ccccc1F | . | 18.4µM* | ? | . | . | -2.9
CC(C)c1ccc(NC(=O)CCC2CCCC2)cc1 | . | . | . | . | . | -4.4
CCOC(=O)c1c(C)[nH]c(C(=O)Cn2nnc(-c3ccc(C)cc3)n2)c1C | . | . | . | . | . | 2.6
CCOc1ccc(/C=N/Nc2nc(N3CCCC3)nc(N3CCCC3)n2)cc1OC | 12.6µM* | -29.9% | ? | ? | 1.4 | -8.4
CC(C(=O)N1CCCCC1)N(C)CC(=O)Nc1ccc(Cl)cc1 (stereo not drawn) | 23.5% | ? | 16.4µM* | 14.9% | 10.9 | -0.7
Cc1ccc(-c2nc3nc(C)cc(Nc4ccc(N(C)C)cc4)n3n2)cc1 | . | . | . | . | . | 2.8
O=C(OCC(=O)c1c[nH]c2ccccc12)c1ccccc1C(=O)c1ccc(Cl)c([N+](=O)[O-])c1 | . | . | . | . | . | 12.0
O=C(NCCNc1ccc2ccccc2n1)Nc1cccc2ccccc12 | . | . | . | . | . | 84.3
CCOC(=O)c1cccc(NC(=O)[C@H](C(C)C)n2nnc3ccccc3c2=O)c1 | . | . | . | . | . | -8.1
COc1ccc(CCN(C(=O)C(F)(F)F)C(C(=O)NC2CCCCC2)c2ccc(C)s2)cc1 (stereo not drawn) | -0.5% | 3.26µM* | 2.82µM* | -20.5% | -2.5 | -18.7
CCOC(=O)c1ccc(Oc2coc3cc(OC(=O)c4cccs4)ccc3c2=O)cc1 | . | . | . | . | . | -5.2
Cc1ccc(C(C)NC(=O)c2ccc3c(c2)OCCO3)c(C)c1 (stereo not drawn) | . | . | . | . | . | 12.0
CCOc1ccc(S(=O)(=O)NCCc2c(C)[nH]c3c(Cl)cccc23)cc1C | . | 23.1µM* | ? | . | . | 1.3
CCN(CC)c1ccc(/C=N/n2c(-c3ccccc3Br)n[nH]c2=S)cc1 | 1µM* | ? | 18.4µM* | -4.5% | -67.2* | 0.5
CCc1nc(Cn2cnc3c2c(=O)n(C)c(=O)n3C)cs1 | . | . | . | . | . | -1.7
CCCCNC(=O)c1ccc(NC(=O)Nc2ccccc2)cc1 | . | . | . | . | . | 2.6
O=C1CSc2ccc(S(=O)(=O)Nc3cccc(Cl)c3Cl)cc2N1 | . | . | . | . | . | -3.6
O=C(c1cc(-c2ccccc2)nc2ccccc12)N1N=C(C(F)F)CC1(O)C(F)F (stereo not drawn) | 14.2% | -28.7% | -10.4% | 5.2% | 4.9 | 0.8
CCC1CCCCN1C(=S)NC(=O)c1ccc(F)c(S(=O)(=O)N2CCOCC2)c1 (stereo not drawn) | 0.562µM* | -6.2% | ? | 1.58µM* | 32.0 | -1.4
CC(=O)Nc1cccc(-c2ccnc3c2CC(C(=O)Nc2ccc4c(c2)OCO4)O3)c1 (stereo not drawn) | . | 2.91µM* | 4.61µM* | . | 17.0 | -6.0
Cc1nc2c(C(=O)N3CCCCC3)cnn2c(C)c1Cc1ccccc1F | -27.9% | ? | 15.8µM* | -14.3% | -1.1 | 0.3
